This is a sample that favours compounds with a hit; in the whole collection about 2.9% have one here.
A549 tox-1 = A549 cytotoxicity, counter-screen for Nrf2 inhibitors. A549 ARE-Fluc cells, CellTiter-Fluor viability, 18-24 h. Potency, µM (doses to about 46 µM), for inactives: top-dose activity change, negative = cytotoxicity, actives largely listed as inhibitors. 390,000 tested, 0.16% active. AID 504648; note: % is set by controls: 0 for no effect and ±100 for the full control effect
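A549 ARE-Fluc cells in 5% FBS OPTI-MEM, 5000 cells/well, rested 2 h then exposed to compounds in concentration-response for 18-24 h at 37 °C. Viability by CellTiter-Fluor fluorescence (Ex 405/Em 525) after 30 min; luciferase luminescence (BugLite, 15 min, RT) read afterwards.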
Nrf2 block = inhibitors of Nrf2 signaling; A549 ARE-Fluc reporter, luciferase luminescence, 18-24 h; Potency, µM (top dose mostly 46 µM), without a hit: at the top dose activity change, negative = inhibition, actives largely listed as inhibitors; 360,000 tested, 2.1% active; AID 504444; note: % is set by controls: 0 for no effect and ±100 for the full control effect; nearly all actives have a fitted effect of over 60% in size
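In this cell-based qHTS, ARE-driven firefly luciferase in A549 cells reports Nrf2 activity; the luminescent signal after BugLite lysis is the measured value, with a prior CellTiter-Fluor read for cell health.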
Nrf2 activator = Nrf2 pathway activation. AID 624171. Potency, µM (doses to about 46.1 µM), without a hit: at the highest dose activation, usual class: activators. 410,000 tested, 0.31% active. AREc32 ARE-luciferase reporter (MCF7-derived line), luminescence, 24 h; note: % of control where 0% means no effect; nearly all actives have a fitted effect of over 65% in size
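AREc32 cells carrying an ARE-driven firefly luciferase reporter were seeded at 1000 cells/well in OPTI-MEM with 5% FBS, then exposed to compound for 24 hr at 37 deg C. Luminescence was read with Steady-Glo after 30 min at RT.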
ATXN viability = reduces viability in counter-screen for ATXN expression inhibitors | S2 cells (HEK-293 line with an ATXN2-luciferase reporter) viability, CellTiter-Fluor protease fluorescence, 24 h | Potency, µM (doses to about 56.7 µM), most hits filed as cytotoxic | 400,000 tested, 0.49% active | AID 651635; note: nearly all actives have a fitted effect of over 40% in size
ATXN2 expr inh = reduces ATXN2 reporter expression in HEK-293 cells; 360,000 tested, 0.72% active; Potency, µM (titrated, usually from 57 µM), inactives show at the highest dose activity change, negative = inhibition, hits mostly inhibitors; AID 1745845; HEK-293 ATXN2-luciferase reporter, luminescence, 24 h; note: % is set by controls: 0 for no effect and ±100 for the full control effect; nearly all actives have a fitted effect of over 55% in size
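qHTS (up to 57 uM final) was run with 24 h compound exposure of reporter cells at 37 °C. Each well was multiplexed: SteadyGlo luminescence measured ATXN2-luciferase expression after a fluorogenic Gly-Phe-AFC viability readout (25 uM final).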
FLuc counter 3 = counter-screen for Nrf2 inhibitors: firefly luciferase enzyme inhibition | shares compounds with Nrf2 block | purified firefly luciferase, luminescence inhibition | 1,400 tested, 4% active | Potency, µM (top dose mostly 57.5 µM), without a hit: at the top dose activity change, negative = inhibition, actives largely listed as inhibitors | AID 720522; note: % is set by controls: 0 for no effect and ±100 for the full control effect; nearly all actives have a fitted effect of over 65% in size
Target sequence (P08659 whole entry, looked up): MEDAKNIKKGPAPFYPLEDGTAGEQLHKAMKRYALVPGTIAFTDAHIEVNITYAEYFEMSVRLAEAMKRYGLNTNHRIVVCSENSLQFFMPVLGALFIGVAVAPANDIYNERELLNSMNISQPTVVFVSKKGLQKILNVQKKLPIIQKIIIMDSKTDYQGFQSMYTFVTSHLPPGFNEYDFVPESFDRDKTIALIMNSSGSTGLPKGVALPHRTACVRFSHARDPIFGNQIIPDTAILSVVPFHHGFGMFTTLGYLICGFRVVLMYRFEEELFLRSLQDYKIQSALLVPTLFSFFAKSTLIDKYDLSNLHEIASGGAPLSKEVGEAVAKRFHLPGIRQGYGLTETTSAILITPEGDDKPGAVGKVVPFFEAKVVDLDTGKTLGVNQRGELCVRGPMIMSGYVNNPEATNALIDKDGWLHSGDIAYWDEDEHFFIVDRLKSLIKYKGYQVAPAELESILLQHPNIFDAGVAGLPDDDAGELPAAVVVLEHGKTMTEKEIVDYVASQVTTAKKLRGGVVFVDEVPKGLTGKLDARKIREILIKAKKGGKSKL
A549 tox-2 = A549 cytotoxicity, Nrf2 inhibitor counterscreen | shares compounds with Nrf2 block | A549 ARE-Fluc cells, cytotoxicity counterscreen | Potency, µM (titrated, usually from 46.1 µM), for inactives: at the top dose activity change, negative = cytotoxicity, usual class: inhibitors | 1,400 tested, 2% active | AID 720523;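 note: cells exposed to compounds for 18 to 24 hours; % is set by controls: 0 for no effect and ±100 for the full control effect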
ARE-Fluc inh = Nrf2 inhibition confirmed, A549 ARE-luciferase. shares compounds with Nrf2 block. A549 ARE-firefly luciferase reporter, luminescence. Potency, µM (highest dose often 46.1 µM), inactives show at the top dose activity change, negative = inhibition, hits mostly inhibitors. 1,400 tested, 74% active. AID 720524; note: % is set by controls: 0 for no effect and ±100 for the full control effect; nearly all actives have a fitted effect of over 65% in size
Numbers without * were called inactive; [ ] = remark or other dose. Calls come from the whole dose curve; as a rule, active = well fitted curve in the direction sought with a large enough effect; inconclusive = small, poorly fitted or top-dose-only effect, or another doubt; inactive = no such curve, though single readings can be large; an effect the other way counts as inactive or inconclusive. Potency is the fitted concentration of half-maximal effect.

For CC(=O)OCC(=O)C1(O)CCC2C3CCC4=CC(=O)CCC4(C)C3(Cl)C(O)CC21C (stereo unspecified) the results were A549 tox-1 -2.3%, Nrf2 block 1.16µM*, Nrf2 activator 0.7%, ATXN viability inconclusive, ATXN2 expr inh 0.0%, FLuc counter 3 0.5%, A549 tox-2 -12.1% and ARE-Fluc inh 0.517µM*.
CCN(CC)S(=O)(=O)c1cc(NC(=O)C(=O)c2c(-c3ccccc3)cc3ccccn23)ccc1C was read as Nrf2 block 5.17µM*, Nrf2 activator 2.2%, ATXN viability inactive, ATXN2 expr inh -15.7%, FLuc counter 3 2.0%, A549 tox-2 -10.8% and ARE-Fluc inh inconclusive.
Screening Cc1onc(-c2ccccc2)c1C(=O)NC(=S)NNC(=O)c1ccc(O)cc1O returned A549 tox-1 -14.0%, Nrf2 block 7.31µM*, Nrf2 activator -0.2%, ATXN viability inconclusive, ATXN2 expr inh inconclusive, FLuc counter 3 -18.5%, A549 tox-2 -9.9% and ARE-Fluc inh 5.8µM*.
`CN(C)c1cc[n+](CC(=O)Nc2ccc(Cl)c([N+](=O)[O-])c2)cc1` gave A549 tox-1 -3.2%, Nrf2 block 4.61µM*, Nrf2 activator -0.5%, ATXN viability inactive, ATXN2 expr inh -21.0%, FLuc counter 3 -0.4%, A549 tox-2 -5.2% and ARE-Fluc inh 8.2µM*.
`O=C(NCCc1nnc2n1CCN(Cc1ccccn1)CC2)c1ccc(F)cc1` gave ATXN viability inactive.
`COc1cc(OC)cc(-c2nnc3n2N=C(c2ccc(OC)c(OC)c2)CS3)c1` gave A549 tox-1 -3.4% and Nrf2 block -9.9%.
Screening CCN(CC)S(=O)(=O)c1ccc(C(=O)Nc2nc3c(Cl)cc(Cl)cc3s2)cc1 returned A549 tox-1 inconclusive, Nrf2 activator -1.5%, ATXN viability inactive and ATXN2 expr inh -15.0%.
CCN(Cc1cccs1)c1ncnc2ccc(-c3ccc4c(c3)OCO4)cc12 was read as A549 tox-1 0.8% and Nrf2 block -29.6%.
`O=C(Nc1nnc(-c2ccccc2Cl)o1)c1ccc(S(=O)(=O)N2CCCCCC2)cc1` gave A549 tox-1 -15.5%, Nrf2 block inconclusive, Nrf2 activator -2.0%, ATXN viability inconclusive, ATXN2 expr inh inconclusive, FLuc counter 3 -9.5%, A549 tox-2 inconclusive and ARE-Fluc inh 20.6µM*.
For CC(C)(C)c1cc(CCC(=O)NNC(=S)NC(=O)c2ccccc2)cc(C(C)(C)C)c1O the results were A549 tox-1 inconclusive, Nrf2 block 2.91µM*, Nrf2 activator -0.7%, ATXN viability inactive, ATXN2 expr inh -12.3%, FLuc counter 3 1.0%, A549 tox-2 -8.5% and ARE-Fluc inh 14.6µM*.
For COc1ccccc1N=Cc1c(C)c(C#N)c2[nH]c3ccccc3n2c1=O the results were A549 tox-1 -17.5%, Nrf2 block -24.2%, Nrf2 activator 1.0% and ATXN2 expr inh -3.7%.
`O=C(c1ccc(S(=O)(=O)Nc2ccc(F)cc2)cc1)N1CCN(c2ccccn2)CC1` gave A549 tox-1 inconclusive, Nrf2 block 2.91µM*, Nrf2 activator 2.5%, ATXN viability inconclusive, ATXN2 expr inh inconclusive, FLuc counter 3 -1.3%, A549 tox-2 -5.2% and ARE-Fluc inh 14.6µM*.
Screening CC1CCCN(S(=O)(=O)c2ccc(C(=O)Nc3nnc(-c4ccco4)o3)cc2)C1 (stereo unspecified) returned A549 tox-1 -18.3%, Nrf2 block 8.2µM*, Nrf2 activator 3.0%, ATXN viability inconclusive, ATXN2 expr inh inconclusive, FLuc counter 3 -1.3% and A549 tox-2 inconclusive.
`Cc1ccc(S(=O)(=O)Nc2ccc3ccccc3c2)cc1` gave A549 tox-1 7.2%, Nrf2 block -2.7%, Nrf2 activator 6.1%, ATXN viability inactive and ATXN2 expr inh -14.5%.
`Cc1cc(NCc2ccc(Cl)cc2)n2cnnc2n1` gave A549 tox-1 -2.6%, Nrf2 block inconclusive and Nrf2 activator -1.0%.
For Cc1ccc(NS(=O)(=O)c2ccc(C(=O)N3CCN(c4ncccn4)CC3)cc2)cc1 the results were A549 tox-1 inconclusive, Nrf2 block 5.8µM*, Nrf2 activator 1.5%, ATXN2 expr inh -28.5%, FLuc counter 3 -1.3%, A549 tox-2 -3.8% and ARE-Fluc inh 8.2µM*.
`Cc1sc(NC(=O)C2c3ccccc3Oc3ccccc32)c(C(=O)OC(C)C)c1C` gave A549 tox-1 1.3%, Nrf2 block 7.6%, Nrf2 activator -1.0%, ATXN viability inactive and ATXN2 expr inh 14.6%.
O=C(NNC(=O)c1ccc(CNS(=O)(=O)c2ccc(F)c(Cl)c2)cc1)c1ccccc1 was read as ATXN2 expr inh -0.6%.
CC(=O)OCC(=O)C1(O)CCC2C3CC(F)C4=CC(=O)CCC4(C)C3C(O)CC21C (stereo unspecified) was read as A549 tox-1 -4.7%, Nrf2 block 0.0651µM*, Nrf2 activator -0.2%, ATXN viability inconclusive, ATXN2 expr inh -14.0%, FLuc counter 3 0.7%, A549 tox-2 -12.1% and ARE-Fluc inh 0.0184µM*.
`COc1ccc(S(=O)(=O)N2CCCC(C(=O)NC3CC3)C2)cc1OC` (stereo unspecified) gave A549 tox-1 1.7%, Nrf2 block -1.1%, Nrf2 activator -0.5%, ATXN viability inactive and ATXN2 expr inh 10.1%.
For CCOC(=O)c1c(NC(=O)c2cc(-c3ccccc3OC)on2)sc(C)c1C the results were A549 tox-1 2.3%, Nrf2 block -9.1%, Nrf2 activator 0.0%, ATXN viability inactive and ATXN2 expr inh 8.3%.

Bioassay records (PubChem BioAssay)
